Test results reported in PubChem BioAssay AID624388 (National Center for Advancing Translational Sciences (NCATS), 2012).

Molecular target: Pyruvate kinase PKLR (Homo sapiens) (UniProt P30613)
Assay: qHTS for Activators of Human Muscle Isoform 2 Pyruvate Kinase (PK): Extended Characterization using Reticulocyte PK Probe 2
Conditions: purified hPK-R, ATP production, Kinase-Glo luminescence; series mostly up to 58 µM; activity change, positive = activation: at the top concentration; active means well fitted curve in the direction sought with a large enough effect; inactive means no such curve, though single readings can be large or run the other way
From the text: Human pyruvate kinase reticulocyte (hPK-R) enzyme was supplied as a highly purified (>95% pure) preparation from Structural Genomics Consortium in Toronto (Ontario, Canada) and assayed for its ability to generate ATP from ADP using phosphoenolpyruvate (PEP) as a substrate. ATP generation was detected in a coupled reaction by luciferase-mediated luminescence, an ATP-dependent process. Pyruvate kinase substrates, PEP and ADP, were present in the assay at Km and approximately 10-fold below Km respectively. The enzyme was assayed at an intermediate level of activity to screen for both inhibitors and activators. NIH Chemical Genomics Center [NCGC] NIH Molecular Libraries Probe Centers Network [MLPCN] MLPCN Grant: MH085679 Assay Submitter (PI): Matthew G. Vander Heiden, Harvard Medical School
Three uL of substrate mix (at r.t.) in assay buffer (50 mM Imidazole pH7.2, 50 mM KCl, 7 mM MgCl2, 0.01% Tween 20, 0.05% BSA) was dispensed into white solid bottom 1,536 well microtiter plates so that the final concentrations of substrates in the assay were 0.1 mM ADP and 0.5 mM PEP. 23 nL of compound were delivered by a pin tool and 1 uL of enzyme mix (final concentration of 0.1 nM) in assay buffer (4 degree Celsius) was added. Plates were incubated at room temperature for 1 hour. Two uL of detection mix (Kinase-Glo, Promega; at 4 degree Celsius protected from light) was added and luminescence read by a ViewLux (Perkin Elmer) at 1 second exposure/plate. Data were normalized to the uninhibited (row 31). Additionally, a no enzyme and 5-fold enzyme control was dispensed in row 32, split equally between the two conditions.

Pyruvate kinase PKLR (Homo sapiens), sequence (P30613 whole entry, looked up, canonical isoform): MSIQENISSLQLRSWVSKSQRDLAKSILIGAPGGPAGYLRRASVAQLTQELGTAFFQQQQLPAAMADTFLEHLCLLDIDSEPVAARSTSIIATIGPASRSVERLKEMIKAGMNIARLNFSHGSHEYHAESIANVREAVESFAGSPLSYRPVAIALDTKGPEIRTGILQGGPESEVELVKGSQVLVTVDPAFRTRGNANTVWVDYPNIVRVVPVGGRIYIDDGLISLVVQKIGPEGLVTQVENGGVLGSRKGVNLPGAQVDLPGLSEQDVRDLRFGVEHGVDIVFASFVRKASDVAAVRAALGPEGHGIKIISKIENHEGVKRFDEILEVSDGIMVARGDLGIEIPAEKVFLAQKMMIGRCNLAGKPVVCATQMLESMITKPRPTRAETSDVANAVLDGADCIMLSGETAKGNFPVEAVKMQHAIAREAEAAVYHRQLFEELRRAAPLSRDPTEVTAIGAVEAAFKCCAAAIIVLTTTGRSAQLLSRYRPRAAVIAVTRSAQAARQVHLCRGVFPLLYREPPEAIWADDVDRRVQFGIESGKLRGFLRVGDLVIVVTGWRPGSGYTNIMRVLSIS

Activity change, positive = activation, inactive:
Nc1cccc(S(=O)(=O)N2CCCN(S(=O)(=O)c3ccc4c(c3)OCCO4)CC2)c1 5.42%
COc1cccc(Cn2ncc3c4sc(S(C)=O)cc4n(C)c3c2=O)c1 (centres undefined) 11.4%
O=S(=O)(c1ccc2c(c1)OCCO2)N1CCN(S(=O)(=O)c2c(F)cccc2F)CC1 -1.4%
Cc1ccc(NS(=O)(=O)c2ccc3c(c2)CCC(=O)N3)cc1C 0.285%
